Screening data from PubChem BioAssay.
ELG1 repair inh: inhibitors of ELG1-dependent DNA repair in HEK293T cells. Potency, µM (highest dose often 46.1 µM), for inactives: top-dose activity change, negative = inhibition, usual class: inhibitors. 2.3% of 330,000 active. HEK293T ELG1-luciferase reporter, luminescence, 16 h; DNA damage induced by 5-fluorouridine; also: % is scaled to controls: 0 for no effect and ±100 for the full control effect; nearly all actives have a fitted effect of over 55% in size
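Reporter activity after DNA damage by 5-fluorouridine is monitored. Compound-treated cells incubate 16 hr at 37 °C, then ONE-Glo is added for 30 min before luminescence reading.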
MCF10A rereplic: DNA re-replication induction in MCF 10a cells; MCF 10A DNA re-replication, Hoechst nuclear intensity, 48 h; Potency, µM (top dose mostly 46.1 µM), for inactives: at the highest dose activity, positive = re-replication, usual class: activators; 2.9% of 350,000 active; AID 624296; also: % of control where 0% means no effect; nearly all actives have a fitted effect of over 50% in size
SW480 rereplic: inducers of DNA re-replication in SW480 colon cancer cells. SW480 DNA re-replication, Hoechst DNA content imaging, 48 h. Potency, µM (top dose mostly 46.1 µM), for the others: top-dose re-replication activation, most hits filed as activators. 1.8% of 340,000 active. AID 624297; also: % of control where 0% means no effect; nearly all actives have a fitted effect of over 55% in size
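Cells (250 per well) received 23 nL compound or DMSO by pin tool and were kept 48 hr at 37 C, 5% CO2. Nuclei were then stained with Hoechst for 40 min and scanned for DNA content.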
Gal4-VP16 FLuc: counter-screen for ROR gamma inhibitors: Gal4-VP16 reporter; Drosophila S2 Gal4-VP16 UAS-luciferase, luminescence, 20 h; Potency, µM (doses to about 53.6 µM), for inactives: at the top dose activity, negative = inhibition, hits mostly inhibitors; AID 2546; 3.5% of 310,000 active;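 also: Gal4-VP16 expression switched on by copper sulfate through the metallothionein promoter; % is scaled to controls: 0 for no effect and ±100 for the full control effect; nearly all actives have a fitted effect of over 50% in size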
RORg inh: inhibitors of mouse ROR gamma transcriptional activity; P51450; 5.4% of 310,000 active; Potency, µM (series often up to 53.6 µM), for the others: at the top dose activity change, negative = inhibition, most hits filed as inhibitors; Drosophila S2 Gal4-RORgamma UAS-luciferase reporter, 20 h; also: % is scaled to controls: 0 for no effect and ±100 for the full control effect; nearly all actives have a fitted effect of over 60% in size
Target sequence (P51450 whole entry, looked up, the tested form may be a part): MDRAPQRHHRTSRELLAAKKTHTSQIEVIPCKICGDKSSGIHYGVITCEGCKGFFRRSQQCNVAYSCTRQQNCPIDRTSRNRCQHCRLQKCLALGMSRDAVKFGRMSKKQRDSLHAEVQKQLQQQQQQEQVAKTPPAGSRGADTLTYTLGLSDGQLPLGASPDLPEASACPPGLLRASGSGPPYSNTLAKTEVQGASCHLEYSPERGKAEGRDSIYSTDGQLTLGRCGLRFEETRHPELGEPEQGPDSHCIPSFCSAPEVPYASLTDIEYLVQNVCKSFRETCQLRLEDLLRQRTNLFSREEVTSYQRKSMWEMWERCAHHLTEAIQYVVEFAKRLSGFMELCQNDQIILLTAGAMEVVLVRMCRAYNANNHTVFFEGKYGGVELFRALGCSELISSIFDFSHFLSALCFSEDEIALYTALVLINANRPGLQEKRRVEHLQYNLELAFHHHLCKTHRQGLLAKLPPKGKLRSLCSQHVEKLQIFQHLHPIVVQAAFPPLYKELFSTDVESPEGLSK
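Luminescence from a UAS-regulated Photinus luciferase reporter in stably transfected Drosophila Schneider cells is measured; decreased signal marks ROR gamma inhibition. Fusion expression is induced by 700 uM copper sulfate for 20 hr.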
The depositor's hits bear a star; ? = inconclusive; nt = no result given; [ ] = dose if it differs, or a comment. Only some compounds are listed: those with a hit (about 10% of all), similar ones and a draw of the others. Calls follow the shape of the dose curve; as a rule, active = well fitted curve in the direction sought with a large enough effect; inconclusive = small, poorly fitted or top-dose-only effect, or another doubt; inactive = no such curve, though single readings can be large; an effect the other way counts as inactive or inconclusive. Potency is read from the fitted curve at half-maximal effect.

SMILES	ELG1 repair inh	MCF10A rereplic	SW480 rereplic	Gal4-VP16 FLuc	RORg inh
O=C(Nc1ccc(N2CCN(C(=O)c3ccccc3)CC2)cc1)c1cc2ccccc2o1	9.2µM*	10%	-5%	-21%	18%
CCC(C)Nc1ccc(NC(C)CC)cc1 (stereo unspecified)	?	2.6µM*	30%	?	?
O=C1NC(=S)NC1=Cc1ccc(O)cc1	nt	-19%	-20%	nt	nt
S=C(NCCc1ccccc1)N/N=C/C1CCCCC1	28%	nt	nt	5.6µM*	1.4µM*
COc1ccc(-c2csc(-c3[nH]cnc3N)n2)cc1	25%	-11%	-2%	-2%[10 µM]	2%
CCn1c(C)nc2cc(NC(=O)Nc3cccc(C(C)=O)c3)ccc21	?	0%	-26%	14µM*	16µM*
Cc1ccccc1C(=O)Nc1cccc(NC(=O)c2ccc(-c3ccc(Br)cc3)o2)c1	9.2µM*	?	22%	-3%	27%
O=C(/C=C/c1cccc(Br)c1)c1ccc2c(c1)OCO2	?	?	?	12%	-1%
O=[N+]([O-])c1cncc([N+](=O)[O-])c1Nc1cccc(O)c1	?	29%	?	11µM*	?
COc1ccc(Nc2nc(N)nc(CN3CCOCC3)n2)cc1	7%	-21%	-21%[9.22 µM]	-3%	25%
CCOC(=O)N1CCN(C(=O)C2CCCN(Cc3nc(-c4ccc(Cl)cc4)oc3C)C2)CC1 (stereo unspecified)	4.6µM*	19%	20%	-8%	3%
COc1ccccc1C(=O)Nc1nc(-c2ccc(S(=O)(=O)N3CCOCC3)cc2)cs1	5.2µM*	?	7%	3.2µM*	-22%
Cc1ccn(C(=O)c2ccc(NC(=O)C3CC3)cc2)n1	6%	7%	-14%	-1%	13%
COc1ccc2c(C)c(CC(=O)N3CCN(C(=O)C4COc5ccccc5O4)CC3)c(=O)oc2c1C (stereo unspecified)	?	?	16µM*	3%	16%
CC(C)c1ccc(NC(=O)c2ccc3c(c2)C(=O)N(Cc2cccnc2)C3=O)cc1	-11%	18%	-1%	18µM*	?
O=C(/C=C/c1ccccc1)Oc1cccc2cccnc12	-2%	?	?	4.5µM*	0.71µM*
Cc1cccc(/C=N/n2c(-c3ccco3)n[nH]c2=S)c1	0%	-7%	0%	-20%	?
Cc1nnc(Sc2cc(NCCCO)c([N+](=O)[O-])c3nonc23)s1	12%	19%	-3%	6.3µM*	3.5µM*
COc1ccc(C(=O)NC(=S)NNC(=O)c2ccc(O)cc2)cc1[N+](=O)[O-]	8%	-18%	-119%	?	?
Oc1ccccc1CNc1cnc2ccccc2c1	?	3%	4%	?	?
COC(=O)N/N=C/c1ccc(-c2cccc(Cl)c2)o1	?	4%	1%	-12%	39%
Cc1cc(OCC(=O)N[C@@H](CSCc2ccccc2)C(=O)O)c2c(C)c(C)c(=O)oc2c1	-1%	19%	2%	-6%	22%
CC(C)CC(Nc1ncnc2scc(-c3ccccc3)c12)C(=O)O (stereo unspecified)	4%	1%	4%	0%	40%
CCCCCCCCSc1nnc(/N=C/N(C)C)s1	0%	17%	?	2%	13%
Cc1nn(CC(=O)NNC(=S)Nc2ccccc2)c(C)c1[N+](=O)[O-]	0%	-3%	-5%	13µM*	8.9µM*
SMILES	ELG1 repair inh	MCF10A rereplic	SW480 rereplic	Gal4-VP16 FLuc	RORg inh
CCN(CC)c1ccc(/C=N/NC(=O)c2nnn(-c3nonc3N)c2-c2ccc(C)cc2)cc1	-17%	0%	-6%	?	13µM*
Cc1ccc(OCCNC(=O)CCNC(=O)c2ccc(Cl)cc2)cc1	12%	1%	-8%	nt	nt
COc1ccc(CCn2c(O)cc3nn(-c4nc5ccccc5s4)c(=O)c-3c2C)cc1	?	-15%	?	-6%	-17%
CC(C)N1CCN(Cc2cn[nH]c2C2CCCCC2)CC1CCO (stereo unspecified)	5%	1%	-3%	-4%	-12%
COc1cc(/C=C/c2ccc3cccc(O)c3n2)ccc1O	?	12µM*	24%	3.2µM*	3.2µM*
CCOc1ccc2nc(NC(=O)CSc3nc4c(c(=O)n(C)c(=O)n4C)n3C(C)C)sc2c1	9.2µM*	?	5%	0%	1%
Cc1noc(-c2ccc(CSCCC(=O)O)cc2)c1NC(=O)OC(C)c1ccccc1Cl (stereo unspecified)	nt	nt	nt	-11%	-1%
O=C(CC1NCCc2ccccc21)Nc1ccccc1Cl (stereo unspecified)	14%	19%	-4%	4%	-14%
COc1cccc(C(=O)NNc2nc(C)cc(C)n2)c1	22%	?	0.52µM*	-1%	-7%
CCN1/C(=C/c2cc[n+](CCCS(=O)(=O)[O-])c3ccccc23)Sc2ccccc21	0%	-2%	-7%	-4%	6%
CCN(CC)CCCn1c2c(c(SCC(=O)Nc3nc4ccccc4s3)nc1=O)CCC2	0%	4%	-1%	nt	nt
Cc1ccc(NC2=Nc3ccccc3CC2)cc1	?	?	-4%	?	11µM*
CC1(C)CC2C1CCC1(C)OC2(C)CCC1O (stereo unspecified)	nt	nt	nt	7%	5%
Cc1nc2ncnn2c(N2CCCC(C(=O)Nc3ccc4c(c3)CCC4)C2)c1C (stereo unspecified)	18µM*	4%	-6%	-14%	-17%
OC1CCCN(c2c3c(nc4cc(-c5cccc(Cl)c5)nn24)CCC3)C1 (stereo unspecified)	21µM*	-5%	6%	-19%	32%
